# From the supplement of paper PMC6555819
# System: VDR:RXRa (NR concentration 270 nM, RXRa partner concentration 90 nM)
# Test: PBM binding z-score (relative to random genomic background probes); higher = stronger binding; sequences stand for … in GC…GCGATTGACAGCGTAGAATGAAGG
# Protocol: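 Protein-binding microarray (Agilent 4x180K custom design, double-stranded 60-nt probes: 5' GC cap, 34-nt variable region, 24-nt constant primer region; full probe sequence given). Purified or IVT nuclear receptor:RXRα heterodimers (3:1 NR:RXRα, mostly 270:90 nM) or homodimers were incubated for 1 h in PBS with 2% milk and no ligand, then detected with Alexa488 antibodies. Fluorescence from o1-orientation probes (~5 replicates averaged) was converted to z-scores against 500 random hg19 background probes. Variable regions are seed direct-repeat (DR0–DR5) sites, all their single-nucleotide variants and half-site ablations.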
row,Sequence,PBM binding z-score
1,CTCGAAAGGTCGTGCTCAGGTGAGTATCCCAAAC,3.03
2,CCTACTGGGCCACGAAAGTTCATTGATTCAGTGA,3.51
3,TGAATGAGGTTATAATATCAGGGAACGTTGCAAA,1.35
4,CGTCCAAGGTCAGCAGGTCATTGAAAGCGACGTG,4.67
5,CCTTACGGGCCACTGACAGGTTATAGCATTTGGA,-0.202
6,TCGAGTAGGTTAGGGGCATCCAGAATGGCGTCGA,0.536
7,GCTGCTAGGTCAGGTTGGACAGCTAACGGGTACG,0.304
8,CATACTGGGCCATTCAGAGGTCATTGATCATATG,4.15
9,TCTTGTAGATCAACAGGAGGGTAAGAAAGATCGA,0.029
10,ATCTCTAGGTAAAGTTCAGTAAAAGATCGATAGA,1.65
11,AATCAAAGTTCAGGACGAGGTAACGTAAAGCACG,3
12,TCTAGTTGGTCAAAGGACACACACTCGAAATGCG,1.05
13,GGAACGAGGGCATTCGAATTGATAGCATGGCGAT,1.13
14,CCTGCTAGGTCAATGGTCAGCCAAAGCAGCTCGC,0.672
15,CGTCCAAGCTCAATGCTAGGTCAGTGAAAGCATT,-0.0498
16,TCGAGTAGGTTAGTCGGTGCATTCAGCCAACATA,3.31
17,ACAGACAGGTGAGTGAATGTAACTCAGCTGGACG,-0.36
18,GCTGCTAGGTCAGGTTGGTCAGCCAACGGGTACG,0.447
19,CCTTCCGGGTCAAGGTTATAGCACGGGTGGTACG,3.38
20,GCTATTAGTTGAAAGGGCAACAGAATGATTCTCG,0.688

row,Sequence,PBM binding z-score
1,GCATATAGGTAATACAAGGTGCAAGTCCGATTGT,0.355
2,ACAGGCAGGTGAGTGAAGGTAACTCAGCTGGACG,-0.417
3,TGTGCTAGGTCAGTTGGTCAGCTAACGAGCTGCC,-0.0889
4,ACTTACGGGTCAGCGAGGTTATAGCACGCGTATA,6.97
5,TCTGCTAGGTCTACGATGGTCAGCTAATCTGCTA,-0.625
6,AGTCAAAGTTCAGGACGCGGTAACGTAAAGCACG,2.37
7,CGAACTAGGTCATCCAGGACAGTTAATACATTGA,4.42
8,CGAACTAGGTCATTGACAGTACAGTGAATAGTAA,2.57
9,CAAACTAGGCCAAGAGGTCAAAGTCCGCTTCCCG,4.94
10,CATACTAGGTCAAGAGGTCAAAGTCCGCTTCCCG,6.01
11,GCTCGGAGGACAGGGTCAGAGCTTTGTCCGTAGA,1.08
12,CGTCATAGTTCAACTAAGGTAACGTAAAGCACGC,2.59
13,GCAGACAGGTGAAACGCAGGTAACTTAGGGTGGC,-0.477
14,CGAACGAGGGCATGAGTTGATAGCTAATGCCGAT,1.37
15,TCAGAGAGGTGAAGGTAACTCAGGTACGCAGTCG,0.999
16,TCGATTAGTTGATTAGGGCAACCGAAACAGCGGA,0.219
17,GCTTACGGGTCAATGGTTATAGCATGAATAGAAT,2.99
18,TCGAGTAGGTTACTCGGGGCATTCAGCCAACATA,3.33
19,CAAACTAGGTCAAGGTCAACGTCGGTTTGTGCCA,5.02
20,CCTAGTTAGTCAAGGTCACACACGCTATAGGTAC,4.26
